Reference: PubChem BioAssay (NCI)
This is part of a sample that, as a whole, favours compounds with a hit. Of some 83,000 tested, about 20% had one in any assay.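 Growth was measured after 48 h exposure to one concentration of compound in 96-well plates. Values under 10 count as active.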 Unmarked numbers belong to inactive results. Calls of active or inactive are those of the source.

System: UACC-257 melanoma
Assay: NCI-60 one-dose screen, 48 h (100 = growth as untreated, 0 = no growth, -100 = all killed)
Conditions: 10 µM unless noted

In the case of `O=C1Nc2ccccc2/C1=C/c1cn(CC(O)Cn2cc(/C=C3\C(=O)Nc4ccccc43)c3ccccc32)c2ccccc12` (configuration not stated), the growth is reported as -50.9% (active).
`COc1cc(OC)cc(-c2ccc(-c3ccc(C(=N)N)cc3)s2)c1` was tested, and the growth was -58% (active).
`N=C(N)c1ccc(-c2ccc(-c3cc(Cl)cc(Cl)c3)s2)cc1` was tested, and the growth was -44% (active).
In the case of `COc1cc2ncnc(-n3ncc4cc(NC(=O)Nc5ccc(Cl)c(Cl)c5)ccc43)c2cc1OC`, the growth is reported as -10.3% (active).

In order of rising growth:
1. CC1=C[C@@H]2c3c(c(O)c(O)c4oc5cc(O)cc(O)c5c(=O)c34)[C@@H](c3cc(O)c(O)c4oc5cc(O)cc(O)c5c(=O)c34)[C@@H]2C(C)(C)C1  27%
2. COc1cc2ncnc(-n3ncc4cc(NC(=O)Nc5ccccc5)ccc43)c2cc1OC  28.7%
3. COC(=O)Nc1nc2ccc(C(=O)c3ccccc3N(C)C3COC3)cc2[nH]1  37.9%
4. O=c1c(N=Nc2nccs2)c(-c2ccccc2)[nH]n1-c1nc(-c2ccccc2)cs1  39.6%
5. Nc1nc2c(c3cnccc13)C(c1cccc(Br)c1)Cc1cnccc1-2 (configuration not stated)  55.5%
6. COC(=O)/C=C/c1cc(O)c2oc(-c3ccc(O)c(O)c3)c(C(=O)OC)c2c1  60.4%
7. Cc1ccc(OCCn2ccc(=O)n(CCOc3ccc(Cl)cc3C(=O)c3cc(C)cc(C)c3)c2=O)cc1  64.3%
8. CC1(C)NCCC[C@]2(C)[C@H]3CC=C4[C@@H]5C[C@](C)(COC(=O)c6ccccc6C(=O)O)CC[C@]5(C)CC[C@@]4(C)[C@]3(C)CC[C@@H]12  67.8%
9. Cc1nnc(/N=C2\NC(=O)/C(=C/C=C/c3ccccc3)S2)s1  75.3%
10. COC1=CC(c2ccc[nH]2)=N/C1=C\c1[nH]c(C)c(C(=O)CCCCC(=O)NC(C)(C)C)c1C  75.7%
11. Nc1ncn([C@@H]2O[C@H](CO)[C@@H](O)C2(F)F)c(=O)n1  77.5%
12. O=C1/C(=C\c2cn(-c3nc(N4CCOCC4)nc(N4CCOCC4)n3)c3ccccc23)c2ccccc2N1c1c(Cl)cccc1Cl  80.7%
13. COC(c1ccccc1)C(Br)C(=O)c1ccccc1 (configuration not stated)  87.2%
14. CCOC(=O)c1cc(C(=O)c2ccc(Br)cc2)n2cc(C)cc(C)c12  87.2%
15. CCOP1(=O)CC(C)=C(Cl)C(P(=O)(O)O)C1 (configuration not stated)  87.3%
16. COc1cc(-c2cc3cnccc3c3nc(N)c4ccncc4c23)cc(OC)c1OC  92.2%
17. CC(C)OC(=O)[C@H](C)N[P@@](=O)(OC[C@@]1(C)O[C@@H](n2cc(F)c(N)nc2=O)C[C@@H]1O[P@](=O)(N[C@@H](C)C(=O)OC(C)C)Oc1ccccc1)Oc1ccccc1  92.6%
18. O=C(Nc1ccccc1)Nc1ccc(Nc2ncnc3sc4c(c23)CCCC4)cc1  93.5%
19. COc1cc2ncnc(Nc3ccc4c(cnn4C(=O)Nc4ccccc4)c3)c2cc1OC  94.9%
20. COc1cc2ncnc(-n3ncc4cc(NC(=O)Nc5ccc(Cl)c(C)c5)ccc43)c2cc1OC  102%
21. O=C1c2ccccc2CCc2ccccc21  103%
22. CC1=NN(c2cccc(Cl)c2)C(=O)/C1=C\c1cn(-c2nc(N3CCOCC3)nc(N3CCOCC3)n2)c2ccccc12  106%
23. COc1cc(OC)c(NC(=O)n2ncc3cc(Nc4ncnc5ccccc45)ccc32)cc1Cl  118%
